Laboratory results taken from the supplement of paper PMC6555819.

What was measured:
Test in all cases: PBM binding z-score (relative to random genomic background probes); higher = stronger binding; sequences stand for … in GC…GCGATTGACAGCGTAGAATGAAGG
[1] = system: FXR:RXRa (NR concentration 270 nM, RXRa partner concentration 90 nM)
How it was run: (§1)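 For binding z-scores, the reference was random background probes on custom Agilent 4×180K protein-binding microarrays. These arrays were incubated 1 h with ligand-free nuclear receptor dimers in PBS pH 7.4, 2% milk, 0.02% Triton X-100, 1 mM DTT, 0.2 mg/mL BSA and 0.4 mg/ml salmon testes DNA. Fluorescence was scanned after antibody detection of each partner (one per run) and regression-normalized.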

[2] = system: LXRa:RXRa (NR concentration 270 nM, RXRa partner concentration 90 nM)
How it was run: as §1

[3] = system: LXRa homodimer (NR concentration 270 nM)
How it was run: as §1

[4] = system: LXRb:RXRa (NR concentration 270 nM, RXRa partner concentration 90 nM)
How it was run: as §1

[5] = system: LXRb homodimer (NR concentration 270 nM)
How it was run: as §1

[6] = system: PPARa:RXRa (NR concentration 270 nM, RXRa partner concentration 90 nM)
How it was run: as §1

[7] = system: PPARg:RXRa (NR concentration 180 nM, RXRa partner concentration 90 nM)
How it was run: as §1

[8] = system: PPARg:RXRa 270nM:90nM, anti-RXR (NR concentration 270 nM, RXRa partner concentration 90 nM)
How it was run: as §1

[9] = system: PPARg:RXRa 30nM:10nM, anti-RXR (NR concentration 30 nM, RXRa partner concentration 10 nM)
How it was run: as §1

[10] = system: PPARg:RXRa 90nM:30nM, anti-RXR (NR concentration 90 nM, RXRa partner concentration 30 nM)
How it was run: as §1

Row | Sequence | PBM binding z-score [1] | PBM binding z-score [2] | PBM binding z-score [3] | PBM binding z-score [4] | PBM binding z-score [5] | PBM binding z-score [6] | PBM binding z-score [7] | PBM binding z-score [8] | PBM binding z-score [9] | PBM binding z-score [10]
1 | CCAACTAGGTCACGAAAGGTCAAAGTCGAATGAC | 7.46 | 8.21 | 7.89 | 7.27 | 2.78 | 6.63 | 9.92 | 8.01 | 5.92 | 8.18
2 | ATATGTAGGTTAGCTGGTGTCATTCAGACTAGGC | 0.789 | 1.83 | -0.106 | 0.765 | 0.392 | 2.74 | 3.47 | 2.8 | 0.962 | 2.2
3 | AGAATGAGGTTACCAAAGATGAGGGAAACGCTTG | 1.89 | 2.71 | -0.269 | 1.35 | -0.264 | 3.26 | 2.61 | 2.78 | 1.03 | 1.94
4 | TCAGATAGGTAAATGCTAGGTGAAAGTCCGATCT | -0.114 | 0.46 | -0.0618 | 0.329 | -0.66 | 0.824 | 0.231 | 2.17 | 3.59 | 2.99
5 | TCAAGTAGGTTAGGGGCATTCAGAATGGCGTCGA | 0.99 | 0.718 | 0.21 | 1.28 | 0.587 | 2.19 | 2.64 | 3.58 | 3.71 | 3.65
6 | CCTAGCAGGCCAACCTGGGTCACTCAAGGCTTGA | 1.14 | 1.36 | -0.307 | 1.16 | -1.09 | 2.05 | 0.131 | 0.239 | -0.969 | -0.0466
7 | GGAACGAGGGCATTCGAGTTGATAACATGGCGAT | 1.09 | 1.76 | -0.0799 | 0.415 | -0.451 | 1.56 | 1.3 | 0.636 | -0.0941 | 0.231
8 | CCTAGCAGGCCAATCTGGGTCACTCATGGCTTGA | 0.761 | 0.933 | -0.409 | 0.376 | -1.09 | 2.62 | 1.75 | 1.93 | 0.0126 | 0.944
9 | CCTACGGGGCCATTCAGAGGTCATTGATCATATG | 3.56 | 4.88 | 6.49 | 4.17 | 0.225 | 3.62 | 1.16 | 2.21 | 0.193 | 1.32
10 | CGTCCAAGGTCAGCGAGGTCAGTGAATGCCGAGT | 6.31 | 5.26 | 1.83 | 4.28 | 0.00119 | 5 | 3.79 | 4.78 | 0.896 | 3.3
11 | TAGCCTAGGTGAGATCGGGCCAGTATACGCTATA | -0.31 | -0.533 | -0.692 | -0.901 | -0.702 | -0.453 | 0.201 | -0.291 | -0.335 | -0.319
12 | ACAGACAGGTGATGAAGGTAACTCAGGCTATCAT | -0.17 | -0.295 | -0.208 | -0.204 | -0.527 | 0.152 | 0.816 | -0.0244 | -0.0108 | -0.132
13 | TCTCGGAGGACACGAAAGGTTAGAGCTCGACATC | 1.18 | 0.89 | -0.0791 | 0.782 | -0.852 | 1.46 | 0.441 | 1.69 | 2.52 | 2.03
14 | CCTCGGAGGACCGAAGGTCAGAGCTGTCCGCTTT | 0.789 | 1.42 | -0.056 | 0.863 | -1.03 | 1.61 | -0.382 | 1.16 | -0.716 | 0.325
15 | CCGACTGGGGCAAGGTTACCATGACGCACAGCCA | -0.0845 | 0.558 | 0.0292 | 0.445 | -1.06 | 1.87 | 2.78 | 3.14 | 1.24 | 2.47
16 | GCGACTGGGGCAAAGCAGGTTAACATAAGGTTGG | 0.921 | 0.436 | -0.346 | 0.261 | -1.01 | 1.41 | 1.62 | 1.19 | 0.0162 | 0.614
17 | TCTCGGAGGACACGAAAGGCCAGAGCTCGACATC | 0.554 | -0.137 | -0.548 | -0.341 | -1.2 | 0.0543 | 0.264 | 0.908 | 1.86 | 1.56
18 | TCCGCTAGGTCAACGATGGTCAGCTAATCTGCTA | 2.89 | 2.67 | 0.0246 | 1.54 | -0.303 | 3.09 | 2 | 2.53 | 1.82 | 2.22
19 | CAAACTAGGTGAAAGGTCAAAGTCGAGCCAACCA | 6.87 | 6.26 | 4.36 | 6.08 | 2.26 | 7.39 | 14.1 | 11.5 | 15.3 | 14.2
20 | CGTCAAAGTTCAACTTAGGTAACGTAAAGCACGC | 7.46 | 6.58 | 4.88 | 4.63 | 2.58 | 5.35 | 5.28 | 5.78 | 2.4 | 4.66
21 | TGAATGATGTTATAAGATCAGGGAACGTTGCAAA | -0.318 | -0.353 | -0.0281 | -0.083 | 0.0619 | 0.0376 | 0.37 | -0.0772 | 0.598 | 0.592
22 | GCTAGTAGTTGAAAGGGCAACCGAATGATTCTCG | 0.181 | 0.507 | 0.0629 | 0.605 | -0.496 | 2.52 | 4.19 | 5.71 | 4.3 | 5.8
23 | ATCTCTACGTAAAGTTCAGTGAAAGATCGATAGA | 0.641 | 1.57 | 1.36 | 1.02 | 1.16 | 1.36 | 1.04 | 2.47 | 1.02 | 1.96
24 | AGTCAAAGTTCATCTAGGTAACGTGAGATATGCT | 6.5 | 5.85 | 4.89 | 3.81 | 1.73 | 4.76 | 6.65 | 6.18 | 3.58 | 5.42
